Measurements from PubChem BioAssay (NCATS).
Results filed as inconclusive are left out. Activity calls are given as the source filed them. Calls follow the shape of the dose curve; as a rule, active = well fitted curve in the direction sought with a large enough effect; inconclusive = small, poorly fitted or top-dose-only effect, or another doubt; inactive = no such curve, though single readings can be large; an effect the other way counts as inactive or inconclusive.

Tests used:
[1] = HPAF-II 24hr Apoptosis Induction qHTS against the NCATS CANVASS Library (AID 1347356); also: 0% is about no effect
Method in brief: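 Using an 11-point qHTS format, HPAF-II cells in DMEM/10% FBS received compounds for 24 h; doxorubicin titration as control. Caspase-3/7 activity quantified by DEVD-luciferase luminescence.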

[2] = HEK293 18hr Apoptosis Induction qHTS against the NCATS CANVASS Library (AID 1347357); also: 0% is about no effect
Method in brief: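 Cells seeded at 500/well in DMEM + 10% FBS. Compounds pinned, 11 concentrations. 18 h, 37 degrees C/5% CO2. Caspase-Glo 3/7 added, 15 min RT dark, luminescence read.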

[3] = HPAF-II 12hr Apoptosis Induction qHTS against the NCATS CANVASS Library (AID 1347358); also: 0% is about no effect
Method in brief: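 Twelve-hour compound exposure of HPAF-II cells in DMEM with 10% FBS, then luminescent Caspase-Glo 3/7 detection after 15 min at room temperature; doxorubicin control.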

[4] = HEK293 24hr Apoptosis Induction qHTS against the NCATS CANVASS Library (AID 1347359); also: 0% is about no effect
Method in brief: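 HEK293 cells, 500 per well, exposed to an 11-point compound series for 24 hours at 37 degrees C. Caspase 3/7 activity read by Caspase-Glo luminescence (DEVD substrate) after 15 min at room temperature.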

[5] = HPAF-II 18hr Apoptosis Induction qHTS against the NCATS CANVASS Library (AID 1347360); also: 0% is about no effect
Method in brief: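 Seed HPAF-II cells at 500/well in DMEM + 10% FBS, pin-transfer compounds, incubate 18 hours at 37 degrees C/5% CO2, add Caspase-Glo 3/7 reagent, wait 15 min, read luminescence.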

[6] = HEK293 12hr Apoptosis Induction qHTS against the NCATS CANVASS Library (AID 1347361); also: 0% is about no effect
Method in brief: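 Cells are seeded, dosed with an 11-point compound series and incubated 12 hours. Caspase-3/7 activity is detected by luminescent DEVD-substrate reagent after 15 minutes at room temperature.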

[7] = system: NAD(P)H diaphorase (Clostridium kluyveri); assay: Diaphorse counterscreen qHTS: Assay Interference Panel against the NCATS CANVASS Library (AID 1347362); also: 0% is about no effect
Method in brief: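 Clostridium kluyveri diaphorase in PBS + 0.01% Tween-20 preincubated 15 min with compounds. Resazurin and NADH then added for 5 min at room temperature in the dark; resorufin fluorescence read (ex 525, em 598).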

[8] = target: Luciferin 4-monooxygenase (Photinus pyralis) (UniProt P08659); assay: Firefly luciferase counterscreen qHTS: Assay Interference Panel against the NCATS CANVASS Library (AID 1347363); also: series mostly up to about 57 µM; 0% is about no effect
Method in brief: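 Purified P. pyralis luciferase (0.04 ug/mL, 4x reagent) added to Tris-acetate buffer with 0.013 mM D-luciferin, 0.013 mM ATP and 13.3 mM Mg-acetate; compounds preincubated 15 min, then luminescence read after 5 min, RT.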

[9] = KB-3-1 Cancer Cell Toxicity qHTS against the NCATS CANVASS Library (AID 1347366); also: nearly all actives have a fitted effect of over 75% in size; also: potency is read from the fitted curve at half-maximal effect; as to activity change, negative = cytotoxicity: series mostly up to about 46 µM; % is scaled to controls: 0 for no effect and ±100 for the full control effect
Method in brief: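 Luminescence from CellTiter-Glo (10 min, room temperature) measured KB-3-1 viability after 72 hr compound exposure at 37C. Cells were seeded at 500/well and tested in an 11-point series.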

[10] = MCF7 Cancer Cell Toxicity qHTS against the NCATS CANVASS Library (AID 1347369)
Method in brief: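 Cells seeded at 500/well, then compound pinned. Plates incubated 72 hr at 37C, 5% CO2. CellTiterGlo added; luminescence read.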

[11] = qHTS for ATAD5 Antagonist screened against the NCATS CANVASS Library (AID 1347370); also: nearly all actives have a fitted effect of over 65% in size; also: potency is read from the fitted curve at half-maximal effect;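 as to activity change, negative = inhibition: HEK293T cells carrying an ATAD5 luciferase reporter co-treated with 10 µM 5-fluorouridine; series mostly up to about 46 µM; % is scaled to controls: 0 for no effect and ±100 for the full control effect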
Method in brief: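 HEK293T-ATAD5 luc reporter, 2000 cells/well; 5hr attach; cpd + 10 uM 5-FUrd; 16hr 37C, 5% CO2. Readouts: CellTiter-Fluor fluorescence (1hr), then Amplite luciferase luminescence (30min RT).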

[12] = J3T Cancer Cell Toxicity qHTS against the NCATS CANVASS Library (AID 1347371); also: potency is read from the fitted curve at half-maximal effect;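 as to activity change, negative = cytotoxicity: J3T is a canine glioma cancer cell line seeded at 500 cells per well; series mostly up to about 46 µM; % is scaled to controls: 0 for no effect and ±100 for the full control effect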
Method in brief: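 ATP-based cytotoxicity in canine J3T cells: 72 hr exposure at 37C, 11-point titration, CellTiterGlo luminescent detection.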

[13] = 10-beta competent E. coli microbial cell viability qHTS against the NCATS CANVASS Library (AID 1347376); also: series mostly up to about 46 µM; 0% is about no effect
Method in brief: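 Overnight 37C exposure of 10-beta E. coli (0.2 OD) to an 11-point concentration series; ATP-based luminescence after 20 min room-temperature reagent incubation; daunomycin as control.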

[14] = qHTS for H2AX Agonists against the NCATS CANVASS Library (AID 1347378);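 also: phospho-H2AX S139 level in CHO-K1 lysates by TR-FRET emission ratio; 0% is about no effect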
Method in brief: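 CHO-K1, 1000 cells/well, o/n 37C; cpd several conc, 3 hr 37C, 0.76% DMSO; lyse 30 min RT; cryptate anti-pH2AX(S139) + d2 anti-H2AX, 24 hr RT; HTRF 665/620.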

[15] = qHTS for Inflammasome Signaling Inhibitors: IL-1-beta AlphaLISA screen against the NCATS CANVASS Library (AID 1347379);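 also: human THP-1 cells primed with LPS then triggered with ATP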;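 as to activity change, negative = inhibition: secreted IL-1B measured as AlphaLISA emission at 615 nm; % is scaled to controls: 0 for no effect and ±100 for the full control effect; lower signal means less IL-1B release which is the wanted effect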
Method in brief: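 THP-1, 1 hr compound pre-incubation, then LPS 250 ng/mL + ATP 1.25 mM (final); 16 hr total with compound; IL-1B AlphaLISA, ex 680/em 615 nm; 11-point qHTS, up to 57.5 uM final.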

[16] = Inflammasome Signaling qHTS Counterscreen: IL-1-beta AlphaLISA counterscreen against the NCATS CANVASS Library (AID 1347381);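 also: cell-free check with purified IL-1β in medium and no THP-1 cells; series mostly up to about 57 µM; 0% is about no effect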
Method in brief: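 Here, no cellular stimulation occurs; compounds in an 11-point series meet 4 pg purified IL-1-beta directly. Bead-based AlphaLISA detection follows (1 h acceptor/antibody, then 30 min donor, dark, room temperature), with excitation at 680 nm.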

[17] = Cytotoxicity qHTS for assessment of Hepg2 cells membrane integrity screened against the NCATS CANVASS Library (AID 1347387)
Method in brief: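 Membrane damage in HepG2 monolayers was estimated from released LDH, measured with CytoTox-ONE (ex 560/em 590 nm), after 5 hr treatment across 0.59 nM - 46 uM final.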

[18] = qHTS for activators of dead-cell proteases activity screened against the NCATS CANVASS Library (AID 1347392);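 also: luminescence from protease leaking out of membrane-damaged cells cleaving impermeant substrate; 0% is about no effect; rising signal means more cytotoxicity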
Method in brief: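 HepG2, 2000 cells/well, 18 h attach; cpd 11-pt, 5 h 37C 5% CO2; CytoTox-Glo (AAF-aminoluciferin) 15 min RT; luminescence read.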

[19] = Redox Reaction Profiling qHTS: Assay Interference Panel against the NCATS CANVASS Library (AID 1347401);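 also: 100% = activation by 2 µM chloranil control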
Method in brief: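 Fluorescence read-out (525 nm excitation, 598 nm emission) at time zero and after 15 min in the dark tracked resorufin formation. Mix: 5 uM resazurin, 200 uM DTT, HEPES pH 7.3 buffer with NaCl.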

[20] = G06 Cancer Cell Toxicity qHTS against the NCATS CANVASS Library (AID 1347368); also: nearly all actives have a fitted effect of over 60% in size; also: potency is read from the fitted curve at half-maximal effect; as to activity change, negative = cytotoxic: series mostly up to about 46 µM; % is scaled to controls: 0 for no effect and ±100 for the full control effect
Method in brief: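 Quantitative HTS in G06 cells (dog glioma): 72 hr treatment, 11 concentrations, then ATP-based luminescent viability readout; bortezomib 0.1 nM–4.6 uM final as reference.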

Sequence of Luciferin 4-monooxygenase (Photinus pyralis) (P08659 whole entry, looked up): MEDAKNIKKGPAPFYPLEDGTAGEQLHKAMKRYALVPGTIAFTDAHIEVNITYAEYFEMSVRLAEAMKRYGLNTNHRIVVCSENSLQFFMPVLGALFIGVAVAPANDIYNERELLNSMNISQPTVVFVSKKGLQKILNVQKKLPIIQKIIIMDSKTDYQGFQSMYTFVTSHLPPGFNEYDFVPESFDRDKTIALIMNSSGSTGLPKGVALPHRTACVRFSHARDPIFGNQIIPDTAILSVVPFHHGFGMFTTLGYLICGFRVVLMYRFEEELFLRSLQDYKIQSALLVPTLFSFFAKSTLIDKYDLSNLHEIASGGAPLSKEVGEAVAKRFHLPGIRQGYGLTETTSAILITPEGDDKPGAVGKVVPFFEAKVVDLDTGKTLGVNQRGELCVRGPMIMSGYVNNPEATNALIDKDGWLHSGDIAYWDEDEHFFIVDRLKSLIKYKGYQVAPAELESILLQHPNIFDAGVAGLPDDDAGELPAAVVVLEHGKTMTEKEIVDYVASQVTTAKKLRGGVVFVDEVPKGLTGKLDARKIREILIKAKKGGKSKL

C[C@]12CC[C@]3(C1)[C@H](CC2=O)C[C@@H](OC(=O)c1ccccc1)[C@H]1[C@](C)(C(=O)O)CCC[C@@]13C
active: Potency [9] 18.7 µM
inactive: outcome [1] | Potency [2] | Potency [3] | Potency [4] | Potency [5] | outcome [6] | Potency [7] | Potency [8] | Potency [10] | Potency [11] | Potency [12] | outcome [13] | Potency [14] | Potency [15] | outcome [16] | outcome [17] | Potency [18] | Potency [19]

C/C=C(/C)c1c(Cl)c(OC)c(C)c2c1Oc1c(Cl)c(O)c(Cl)c(C)c1C(=O)O2
inactive: outcome [1] | Potency [2] | Potency [3] | Potency [4] | Potency [5] | outcome [6] | Potency [8] | Potency [9] | Potency [20] | outcome [13] | Potency [14] | Potency [15] | outcome [16] | outcome [17] | Potency [18] | Potency [19]

COc1cc(C2OCC3C(c4ccc(O)c(OC)c4)OCC23)ccc1O (stereo unspecified)
inactive: caspase activation [1] 1.94% [at 9.19 µM] | caspase activation [2] 1.93% [at 9.19 µM] | caspase activation [3] 6.04% [at 9.19 µM] | activation [4] 6.68% [at 9.19 µM] | caspase activation [5] -1.71% [at 9.19 µM] | caspase activation [6] 3.13% [at 9.19 µM] | activity change, negative = inhibition [7] 1.68% [at 11.5 µM] | activity change, negative = inhibition [8] 1.7% [at 11.5 µM] | outcome [9] inactive [at 9.19 µM] | outcome [20] inactive [at 9.19 µM] | activity change, negative = cytotoxicity [10] -7.78% [at 9.17 µM] | activity change, negative = inhibition [11] -9.99% [at 9.19 µM] | activity change, negative = cytotoxicity [12] 0.397% [at 9.19 µM] | activity change, negative = cytotoxic [13] -5.45% [at 9.19 µM] | activation [14] -3.74% [at 15.3 µM] | activity change, negative = inhibition [16] -8.43% [at 11.5 µM] | cytotoxicity (LDH release) [17] 0.144 [at 9.19 µM] | activation (cytotoxicity) [18] 4.3% [at 9.19 µM] | activation (redox signal) [19] -17.9% [at 11.4 µM]

C[C@H]1C=C[C@H]2CCCC[C@@H]2[C@H]1C(=O)[C@H]1CC2=C(C(=O)O)CCN2C1=O
inactive: outcome [1] | Potency [2] | Potency [3] | Potency [4] | Potency [5] | outcome [6] | Potency [7] | Potency [8] | Potency [9] | Potency [10] | Potency [11] | Potency [12] | outcome [13] | Potency [14] | Potency [15] | outcome [16] | outcome [17] | Potency [18] | Potency [19]

C=CC(CCCCC)C1C(=O)NC(=O)C1C(=O)C1C2C(C)CC(C(=O)O)CC2CC1(O)C(=O)/C=C/C (stereo unspecified)
inactive: outcome [1] | Potency [2] | Potency [3] | Potency [4] | Potency [5] | outcome [6] | Potency [7] | Potency [8] | Potency [9] | Potency [20] | Potency [10] | Potency [11] | Potency [12] | outcome [13] | Potency [14] | Potency [15] | outcome [16] | outcome [17] | Potency [18] | Potency [19]

CO[C@H]1[C@@H](OC(=O)/C(C)=C\[C@@H]2O[C@@H]2[C@H]2O[C@H]2C)[C@H](O)[C@H](OCC23C[C@@H]4[C@H](C)CC[C@H]4C4(C=O)CC2C=C(C(C)C)C34C(=O)O)O[C@@H]1C (stereo partly specified)
inactive: outcome [1] | Potency [2] | Potency [3] | Potency [4] | Potency [5] | outcome [6] | Potency [7] | Potency [8] | Potency [9] | Potency [20] | Potency [10] | Potency [11] | Potency [12] | outcome [13] | Potency [14] | Potency [15] | outcome [16] | outcome [17] | Potency [18] | Potency [19]

CC(C)C[C@@H]1c2c(O)c(C=O)c(O)c(C=O)c2O[C@]2(C)C=C[C@@H](C(C)C)C[C@H]12
inactive: outcome [1] | Potency [2] | Potency [3] | Potency [4] | Potency [5] | outcome [6] | Potency [7] | Potency [8] | Potency [9] | Potency [20] | Potency [10] | Potency [12] | outcome [13] | Potency [14] | Potency [15] | outcome [16] | outcome [17] | Potency [18]

COc1ccc2[nH]c3c(c2c1)CCN1C[C@H]2C[C@@H](OC(=O)c4cc(OC)c(OC)c(OC)c4)[C@H](OC)[C@@H](OC)[C@H]2C[C@H]31
active: Potency [20] 1.48 µM | Potency [11] 6.6 µM
inactive: outcome [1] | Potency [2] | Potency [3] | Potency [4] | Potency [5] | outcome [6] | Potency [8] | Potency [12] | outcome [13] | Potency [14] | Potency [15] | outcome [16] | outcome [17] | Potency [18] | Potency [19]

C=C(C)CC[C@H](Cc1c(O)cc(O)c2c1O[C@H](c1ccc(O)cc1)CC2=O)C(=C)C
active: Potency [11] 23.4 µM
inactive: outcome [1] | Potency [2] | Potency [3] | Potency [4] | Potency [5] | outcome [6] | Potency [7] | Potency [8] | Potency [20] | Potency [10] | outcome [13] | Potency [14] | Potency [15] | outcome [16] | outcome [17] | Potency [18] | Potency [19]

C=CC(CCCCC)C1C(=O)NC(=O)C1C(=O)C1C(/C=C/C)C=CC2CC(C(=O)O)CC(C)C21 (stereo unspecified)
inactive: outcome [1] | Potency [2] | Potency [3] | Potency [4] | Potency [5] | outcome [6] | Potency [8] | Potency [9] | Potency [20] | Potency [10] | Potency [11] | Potency [12] | outcome [13] | outcome [16] | outcome [17] | Potency [18] | Potency [19]

O=c1cc(-c2ccc(O)c(O)c2)oc2cc(O[C@@H]3O[C@H](CO)[C@@H](O)[C@H](O)[C@H]3O)cc(O)c12
inactive: outcome [1] | Potency [2] | Potency [3] | Potency [4] | Potency [5] | outcome [6] | Potency [8] | Potency [10] | Potency [11] | Potency [12] | outcome [13] | Potency [14] | Potency [15] | outcome [16] | outcome [17] | Potency [18] | Potency [19]

CC(=O)Oc1cc2c(c(OC(C)=O)c1C1CCc3cc(Cl)c(Cl)n31)C(=O)n1c-2cc(Cl)c1Cl (stereo unspecified)
inactive: outcome [1] | Potency [2] | Potency [3] | Potency [4] | Potency [5] | outcome [6] | Potency [7] | Potency [8] | outcome [13] | Potency [14] | outcome [16] | outcome [17] | Potency [18]
active: Potency [9] 23.5 µM | Potency [20] 14.8 µM | Potency [12] 13.2 µM
